Where “and” joins values, the source holds several entries; their conditions need not be identical. Equal values may be shown once. Records with an inconclusive call do not appear. A call without a number means that no potency is given here. More than one record can exist for a structure, and the calls need not agree. Calls of active or inactive are those of the source. Unless noted, the call rests on the fitted dose curve; in most records, active means well fitted curve in the direction sought with a large enough effect in the repeat runs; inconclusive means weak or mixed curves; inactive means no such curve, though single readings can be large; an effect the other way counts as inactive or inconclusive.
Legend:
[1] = qHTS assay to identify small molecule antagonists of the glucocorticoid receptor (GR) signaling pathway - cell viability counter screen (AID 720693); further: nearly all actives have a fitted effect of over 55% in size
[2] = qHTS assay for identifying genotoxic compounds that show differential cytotoxicity against isogenic chicken DT40 cell lines with known DNA damage response pathways - wild type cell line (AID 743012); further: nearly all actives have a fitted effect of over 60% in size; further: potency means the concentration at half of the fitted maximal effect
Summary of the method: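 Endpoint: CellTiter-Glo luminescence, 30 min RT. Cells: wild type DT40, 300/well. Exposure: compounds in DMSO, 40 h, 37 C/5% CO2, after ~0.5 h pre-incubation.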

[3] = qHTS assay for identifying genotoxic compounds that show differential cytotoxicity against isogenic chicken DT40 cell lines with known DNA damage response pathways - Rev3 mutant cell line (AID 743014); further: nearly all actives have a fitted effect of over 55% in size; further: potency means the concentration at half of the fitted maximal effect
[4] = qHTS assay for identifying genotoxic compounds that show differential cytotoxicity against isogenic chicken DT40 cell lines with known DNA damage response pathways - Rad54/Ku70 mutant cell line (AID 743015); further: nearly all actives have a fitted effect of over 60% in size; further: potency means the concentration at half of the fitted maximal effect
[5] = qHTS assay to identify small molecule antagonists of the androgen receptor (AR) signaling pathway - cell viability counter screen (AID 743033; further: nearly all actives have a fitted effect of over 45% in size; further: potency means the concentration at half of the fitted maximal effect)
[6] = qHTS assay to identify small molecule antagonists of the androgen receptor (AR) signaling pathway using the MDA cell line - cell viability counter screen (AID 743041; further: nearly all actives have a fitted effect of over 45% in size; further: potency means the concentration at half of the fitted maximal effect)
Summary of the method: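 In this qHTS counter assay, fluorescence intensity after CellTiter-Fluor addition indicated viability of MDA-kb2 AR-luc cells given compounds and R1881 for 16 h at 37C.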

[7] = qHTS assay to identify small molecule antagonists of the thyroid receptor (TR) signaling pathway - cell viability counter screen (AID 743064); further: nearly all actives have a fitted effect of over 50% in size; further: potency means the concentration at half of the fitted maximal effect
Summary of the method: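 GH3.TRE-Luc rat pituitary cells carrying a TRE-luciferase reporter were treated with compound plus 1 nM T3 (final) for 23.5 h at 37 °C. Viability was then read in the same wells by CellTiter-Fluor fluorescence after a further 30 min.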

[8] = qHTS assay to identify small molecule antagonists of the thyroid receptor (TR) signaling pathway (AID 743065); further: nearly all actives have a fitted effect of over 55% in size; further: potency means the concentration at half of the fitted maximal effect
Summary of the method: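 GH3.TRE-Luc rat pituitary cells carrying two TR response elements driving luciferase were plated for 4 h, given compound plus 1 nM T3 (final), and incubated 23.5 h at 37 C. ONE-Glo luminescence measured reporter inhibition; CellTiter-Fluor fluorescence tracked cytotoxicity.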

[9] = test system: thyroid hormone receptor (rat, GH3 cells); test: qHTS assay to identify small molecule agonists of the thyroid receptor (TR) signaling pathway (AID 743066; calls by dose curve; further: potency means the concentration at half of the fitted maximal effect)
[10] = qHTS assay to identify small molecule antagonists of the estrogen receptor alpha (ER-alpha) signaling pathway - cell viability counter screen (AID 743074; calls by dose curve;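 further: HEK293 cells carrying ER-alpha-UAS-bla reporter stimulated with 17beta-estradiol; nearly all actives have a fitted effect of over 45% in size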; further: potency means the concentration at half of the fitted maximal effect)
[11] = target: Estrogen receptor (Homo sapiens) (UniProt P03372); test: qHTS assay to identify small molecule agonists of the estrogen receptor alpha (ER-alpha) signaling pathway (AID 743075; calls by dose curve; further: potency means the concentration at half of the fitted maximal effect)
[12] = target: Estrogen receptor (Homo sapiens) (UniProt P03372); test: qHTS assay to identify small molecule agonists of the estrogen receptor alpha (ER-alpha) signaling pathway using the BG1 cell line (AID 743079); further: nearly all actives have a fitted effect of over 20% in size; further: potency means the concentration at half of the fitted maximal effect
[13] = qHTS assay to identify small molecule antagonists of the estrogen receptor alpha (ER-alpha) signaling pathway using the BG1 cell line (AID 743080; calls by dose curve; further: series mostly up to about 70 µM; nearly all actives have a fitted effect of over 25% in size)
Summary of the method: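 Antagonist mode: compounds in DMSO were pinned onto BG1-Luc-4E2 cells alongside 17beta-estradiol agonist, incubated 21.5 h, and ERE-driven luciferase measured with ONE-Glo. Cytotoxicity was multiplexed using CellTiter-Fluor fluorescence.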

[14] = qHTS assay to identify small molecule antagonists of the estrogen receptor alpha (ER-alpha) signaling pathway using the BG1 cell line - cell viability counter screen (AID 743081);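 further: compound given together with 17beta-estradiol as the ER stimulus; nearly all actives have a fitted effect of over 45% in size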; further: potency means the concentration at half of the fitted maximal effect
[15] = target: Aromatase (Homo sapiens) (UniProt P11511); test: qHTS assay to identify aromatase inhibitors (AID 743083); further: nearly all actives have a fitted effect of over 55% in size; further: potency means the concentration at half of the fitted maximal effect
[16] = target: Estrogen receptor (Homo sapiens) (UniProt P03372); test: qHTS assay to identify small molecule antagonists of the estrogen receptor alpha (ER-alpha) signaling pathway (AID 743069; active means well fitted curve in the direction sought with a large enough effect in the signal ratio in the repeat runs, not every such curve was filed as active; the % refers to the signal ratio)
Summary of the method: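 A 17beta-estradiol challenge was applied right after compound transfer to ER-alpha-UAS-bla HEK293 cells previously kept in charcoal-stripped serum. Plates stood 18 hr at 37C and 5% CO2; fluorescence was read following 2 hr FRET substrate loading at room temperature.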

[17] = target: Androgen receptor (Homo sapiens) (UniProt P10275); test: qHTS assay to identify small molecule agonists of the androgen receptor (AR) signaling pathway (AID 743036; active means well fitted activation curve with a large enough effect in the signal ratio in the repeat runs, with a control signal flat, not every such curve was filed as active; the % refers to the signal ratio)
Summary of the method: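 HEK293 cells stably carrying a UAS-driven beta-lactamase reporter (GeneBLAzer AR-UAS-bla-GripTite) were plated at 2,000 cells/well, rested 4 h at 37C, then exposed to compounds in DMSO for 16 h. LiveBLAzer B/G FRET substrate was added for 2 h at room temperature; fluorescence read.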

[18] = target: Androgen receptor (Homo sapiens) (UniProt P10275); test: qHTS assay to identify small molecule agonists of the androgen receptor (AR) signaling pathway using the MDA cell line (AID 743040; further: nearly all actives have a fitted effect of over 20% in size)
Summary of the method: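 Cell-based luciferase reporter: MDA-kb2, MMTV promoter (AR + GR response elements). 16 h compound exposure at 37C; ONE-Glo, 30 min RT, luminescence.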

[19] = target: Androgen receptor (Homo sapiens) (UniProt P10275); test: qHTS assay to identify small molecule antagonists of the androgen receptor (AR) signaling pathway using the MDA cell line (AID 743042; further: nearly all actives have a fitted effect of over 55% in size; further: potency means the concentration at half of the fitted maximal effect)
Summary of the method: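 MDA-kb2 cells (human breast carcinoma, stably carrying an MMTV-luciferase reporter responsive to AR and GR) were plated at 3,000 cells/well and preincubated 5 hr at 37C, then given compound plus R1881 agonist for 16 h. ONE-Glo luminescence was read.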

[20] = target: Androgen receptor (Homo sapiens) (UniProt P10275); test: qHTS assay to identify small molecule antagonists of the androgen receptor (AR) signaling pathway (AID 743035; active means well fitted inhibition curve with a large enough effect in the signal ratio in the repeat runs, not every such curve was filed as active; the % refers to the signal ratio; further: potency means the concentration at half of the fitted maximal effect)
Summary of the method: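 R1881 agonist challenge of a HEK293 UAS-beta-lactamase AR reporter line in the presence of compound (16 h, 37C); signal taken as FRET fluorescence after 2 h with LiveBLAzer B/G substrate at room temperature.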

Sequence of Aromatase (Homo sapiens) (P11511 whole entry, looked up): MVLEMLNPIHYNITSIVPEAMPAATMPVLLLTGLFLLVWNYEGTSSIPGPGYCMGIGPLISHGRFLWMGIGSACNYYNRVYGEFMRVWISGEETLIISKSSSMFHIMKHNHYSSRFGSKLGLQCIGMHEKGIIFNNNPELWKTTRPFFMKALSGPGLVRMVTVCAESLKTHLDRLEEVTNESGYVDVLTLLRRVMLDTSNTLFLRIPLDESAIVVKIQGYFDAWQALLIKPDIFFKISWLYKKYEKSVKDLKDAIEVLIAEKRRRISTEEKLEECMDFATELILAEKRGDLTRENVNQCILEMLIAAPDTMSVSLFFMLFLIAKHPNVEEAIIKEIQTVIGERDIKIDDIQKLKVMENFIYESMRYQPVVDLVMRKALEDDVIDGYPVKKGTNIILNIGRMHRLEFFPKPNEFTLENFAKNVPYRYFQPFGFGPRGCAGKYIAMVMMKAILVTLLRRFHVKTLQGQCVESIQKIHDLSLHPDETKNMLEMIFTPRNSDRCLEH
Sequence of Estrogen receptor (Homo sapiens) (P03372 whole entry, looked up): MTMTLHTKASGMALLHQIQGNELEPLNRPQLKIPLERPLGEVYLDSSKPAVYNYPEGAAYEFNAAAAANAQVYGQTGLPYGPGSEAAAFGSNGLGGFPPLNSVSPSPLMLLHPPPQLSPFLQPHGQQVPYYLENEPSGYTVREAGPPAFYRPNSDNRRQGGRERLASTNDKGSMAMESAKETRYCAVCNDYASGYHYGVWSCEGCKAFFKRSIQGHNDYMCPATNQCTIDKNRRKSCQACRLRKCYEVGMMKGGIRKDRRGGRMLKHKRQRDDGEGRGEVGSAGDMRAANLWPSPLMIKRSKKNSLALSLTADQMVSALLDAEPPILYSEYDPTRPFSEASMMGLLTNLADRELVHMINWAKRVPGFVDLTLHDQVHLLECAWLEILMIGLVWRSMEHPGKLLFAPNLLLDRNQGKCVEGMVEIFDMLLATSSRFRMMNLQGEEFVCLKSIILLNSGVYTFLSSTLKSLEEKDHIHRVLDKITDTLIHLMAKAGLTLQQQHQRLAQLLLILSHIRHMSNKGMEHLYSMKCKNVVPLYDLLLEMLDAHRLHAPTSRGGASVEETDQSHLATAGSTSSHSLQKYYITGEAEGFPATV
Sequence of Androgen receptor (Homo sapiens) (P10275 whole entry, looked up): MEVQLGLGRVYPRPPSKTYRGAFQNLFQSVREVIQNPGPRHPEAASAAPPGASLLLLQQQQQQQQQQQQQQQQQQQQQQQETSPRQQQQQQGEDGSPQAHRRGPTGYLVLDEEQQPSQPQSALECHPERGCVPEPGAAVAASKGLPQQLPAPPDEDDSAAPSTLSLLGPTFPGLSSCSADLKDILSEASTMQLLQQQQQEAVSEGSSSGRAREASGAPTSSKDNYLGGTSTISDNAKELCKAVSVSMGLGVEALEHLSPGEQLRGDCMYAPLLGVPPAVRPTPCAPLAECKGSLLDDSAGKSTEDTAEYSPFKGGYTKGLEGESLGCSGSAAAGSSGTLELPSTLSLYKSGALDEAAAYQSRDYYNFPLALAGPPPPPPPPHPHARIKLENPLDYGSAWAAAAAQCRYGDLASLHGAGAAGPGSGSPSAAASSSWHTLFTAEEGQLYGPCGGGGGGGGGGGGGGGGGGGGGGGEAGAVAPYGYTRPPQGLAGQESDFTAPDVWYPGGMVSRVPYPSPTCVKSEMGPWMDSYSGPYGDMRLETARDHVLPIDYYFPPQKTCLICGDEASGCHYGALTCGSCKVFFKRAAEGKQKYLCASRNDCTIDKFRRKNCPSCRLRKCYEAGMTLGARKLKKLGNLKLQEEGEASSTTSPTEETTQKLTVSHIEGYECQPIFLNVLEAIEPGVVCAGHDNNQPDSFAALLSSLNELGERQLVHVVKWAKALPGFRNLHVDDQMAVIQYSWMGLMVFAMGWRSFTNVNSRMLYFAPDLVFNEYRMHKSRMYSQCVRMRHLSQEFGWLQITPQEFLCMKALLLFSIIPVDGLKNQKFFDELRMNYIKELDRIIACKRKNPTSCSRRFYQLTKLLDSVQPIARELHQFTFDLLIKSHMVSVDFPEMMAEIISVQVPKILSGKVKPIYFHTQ

Compound | Potency [1] | Potency [2] | Potency [3] | Potency [4] | Potency [5] | Potency [6] | Potency [7] | Potency [8] | Potency [9] | Potency [10] | Potency [11] | Potency [12] | Potency [13] | Potency [14] | Potency [15] | Potency [16] | Potency [17] | Potency [18] | Potency [19] | Potency [20]
O=C(O)c1ccc(S(=O)(=O)O)cc1C(=O)O | inactive | inactive | inactive | inactive | inactive | inactive | inactive | inactive | inactive | inactive | inactive | inactive | inactive | inactive | inactive |  |  |  |  | 
CC(CSC(=O)c1ccccc1)C(=O)N1C[C@@H](Sc2ccccc2)C[C@H]1C(=O)O (stereo not given in full) | inactive | inactive | inactive | inactive | inactive | inactive | inactive | inactive | inactive | inactive | inactive | inactive | inactive | inactive | inactive | inactive |  |  |  | 
CCO[Si](CCCCl)(OCC)OCC | inactive | inactive | inactive | inactive | inactive | inactive | inactive | inactive | inactive |  | inactive | inactive | inactive | inactive | inactive | inactive |  |  |  | 
Nc1ccc(N)c2c1C(=O)c1ccccc1C2=O | inactive | 17.2 µM (active) | 27.3 µM (active) | 7.7 µM (active) | inactive |  |  | 24.3 µM (active) | inactive | inactive |  |  |  | 24.3 µM (active) |  |  | inactive | inactive | inactive | 
CCCn1cnc2c1c(=O)n(CCCCC(C)=O)c(=O)n2C | inactive | inactive | inactive | inactive | inactive | inactive | inactive | inactive | inactive | inactive | inactive | inactive | inactive | inactive | inactive | inactive | inactive | inactive | inactive | inactive
CCCCCCCCCc1ccc(OCCOCCO)cc1 | inactive | 2.37 µM (active) and 909 nM (active) | 3.76 µM (active) and 1.81 µM (active) | 3.76 µM (active) and 1.81 µM (active) | 13.4 µM (active) and 8.17 µM (active) | 11.1 µM (active) and 5.11 µM (active) | 18.8 µM (active) and inactive | 18.8 µM (active) | inactive | 15.1 µM (active) and 16.3 µM (active) |  |  |  | 15 µM (active) | 22.8 µM (active) |  | inactive | inactive | 4.73 µM (active) and 1.44 µM (active) | 5.35 µM (active) and 4.6 µM (active)
ClCCOCCOCCCl | inactive | inactive | inactive | inactive | inactive | inactive | inactive | inactive | inactive | inactive | inactive | inactive | inactive | inactive | inactive |  |  |  |  | 
NCC(=O)CCC(=O)O | inactive | inactive | inactive | inactive | inactive | inactive | inactive | inactive | 26.6 µM (active) | inactive | inactive | inactive | inactive | inactive | inactive | inactive |  |  |  | 
COc1ccc(C(=O)c2ccc(OC)cc2O)c(O)c1 | inactive | inactive | inactive | inactive | inactive | inactive |  | inactive | inactive | inactive | 8.77 µM [fluorescent] (active) | 30.9 µM (active) |  | inactive | inactive | inactive |  |  | inactive | 
Cc1[nH]c(C)c(Cl)c(=O)c1Cl | inactive | inactive | inactive | inactive | inactive | inactive | inactive | inactive | inactive | inactive | inactive | inactive | inactive | inactive | inactive |  |  |  |  | 
C=C(C)C(=O)OCCO | inactive | inactive | inactive | inactive | inactive | inactive | inactive | inactive | inactive | inactive | inactive | inactive | inactive | inactive | inactive | inactive |  |  |  | 
CN1CCC(N(Cc2cccs2)c2ccccc2)CC1 | inactive | 9.44 µM (active) | 11.9 µM (active) | 10.6 µM (active) | inactive | inactive | 11.9 µM (active) | 23.7 µM (active) | inactive | inactive | inactive | inactive | inactive | inactive | inactive |  |  |  |  | 
CCCCCCCN | inactive | inactive | inactive | inactive | inactive | inactive | inactive | inactive | inactive | inactive | inactive | inactive | inactive | inactive | inactive | inactive |  |  |  | 
CNCCCN1c2ccccc2CCc2ccccc21 | inactive | 4.52 µM (active) | 16 µM (active) | 11.4 µM (active) | inactive | inactive | 8.04 µM (active) | 12.7 µM (active) |  | inactive | inactive | inactive | inactive | inactive | inactive | inactive | inactive | inactive | inactive | 
